# Laboratory results from ChEMBL document CHEMBL4513141, “CO-ADD screening of NIH (USA) - Clinical Collection” (2021).
# Results with a measured potency or affinity are listed apart. Square brackets hold non-standard residues; d marks the D form. Peptide text beside a SMILES is read from it. pGlu = O=C1CC[C@@H](C(=O)O)N1; Thz = O=C(O)[C@@H]1CSCN1
# Legend:
# Staphylococcus aureus = details: Concentration 20 uM; ASSAY_TEST Inhibition of Bacterial Growth; detection method Absorption (OD600); MEDIA CAMHB; plate type 384well; NBS; CORNING #3640; time 18 hr
# Escherichia coli = details: Concentration 20 uM; ASSAY_TEST Inhibition of Bacterial Growth; detection method Absorption (OD600); MEDIA CAMHB; plate type 384well; NBS; CORNING #3640; time 18 hr
Structure (SMILES),Inhibition (Staphylococcus aureus),Inhibition (Escherichia coli)
CC(C)[N+](C)(CCOC(=O)C1c2ccccc2Oc2ccccc21)C(C)C.[Br-] [PROPANTHELINE BROMIDE],16.95%,4.45%
O=C([O-])c1cc(=O)c2c(OCC(O)COc3cccc4oc(C(=O)[O-])cc(=O)c34)cccc2o1.[Na+].[Na+] [CROMOLYN SODIUM],9.1%,-1.24%
NC(Cc1cc(I)c(Oc2ccc(O)c(I)c2)c(I)c1)C(=O)O (stereo unspecified) [RATHYRONINE],11.14%,4.17%
CC(=O)OCC(CCn1cnc2cnc(N)nc21)COC(C)=O [FAMCICLOVIR],12.23%,6.38%
O=C(O)c1cc(/N=N/c2ccc(S(=O)(=O)Nc3ccccn3)cc2)ccc1O [SULFASALAZINE],-13.67%,7.84%
CS(=O)(=O)c1ccc(-c2cc(Br)sc2-c2ccc(F)cc2)cc1 [DUP-697],14.13%,-0.37%
CN(C)CCC(c1ccc(Cl)cc1)c1ccccn1.O=C(O)/C=C\C(=O)O (stereo unspecified) [CHLORPHENIRAMINE MALEATE],-22.38%,7.3%
CC(C(=O)[O-])c1ccc(CC2CCCC2=O)cc1.[Na+] (stereo unspecified) [LOXOPROFEN SODIUM],9.06%,-0.84%
Cc1ccc(Cl)c(Nc2ccccc2C(=O)[O-])c1Cl.O.[Na+] [MECLOFENAMATE SODIUM],27.36%,2.5%
COc1ccc(CN2CCN(C(c3ccc(F)cc3)c3ccc(F)cc3)CC2)c(OC)c1OC.Cl.Cl,8.66%,-0.33%
Cc1nccn1CC1CCc2c(c3ccccc3n2C)C1=O (stereo unspecified) [ONDANSETRON],4.05%,7.33%
O=C1[C@H](CC[C@H](O)c2ccc(F)cc2)[C@@H](c2ccc(O)cc2)N1c1ccc(F)cc1 [EZETIMIBE],5.57%,-0.7%
C[C@H](CS)C(=O)N1CCC[C@H]1C(=O)O [CAPTOPRIL],-7.06%,4.92%
O=C1CC[C@@H](C(=O)N2CSC[C@H]2C(=O)O)N1 [PIDOTIMOD] ([pGlu]-[Thz]-OH),9.9%,2.88%
COCC1=C(C(=O)OC(C)OC(=O)OC(C)C)N2C(=O)[C@@H](NC(=O)/C(=N\OC)c3csc(N)n3)[C@H]2SC1 (stereo partly specified) [CEFPODOXIME PROXETIL],-13.09%,5.31%
CC[C@@]1(O)C(=O)OCc2c1cc1n(c2=O)Cc2cc3c(CN(C)C)c(O)ccc3nc2-1.Cl [TOPOTECAN HYDROCHLORIDE],12.09%,3.87%
CC(COc1ccccc1Cc1ccccc1)N1CCCCC1.O=P(O)(O)O (stereo unspecified),12.26%,7.84%
CS(=O)(=O)O.Cc1c(O)cccc1C(=O)N[C@@H](CSc1ccccc1)[C@H](O)CN1C[C@H]2CCCC[C@H]2C[C@H]1C(=O)NC(C)(C)C [NELFINAVIR MESYLATE],8.63%,1.35%
Cl.O=C(O)/C=C/c1ccc(Cn2ccnc2)cc1,-2.16%,6.89%
COc1ccc([C@@H]2Sc3ccccc3N(CCN(C)C)C(=O)[C@@H]2OC(C)=O)cc1.Cl [DILTIAZEM HYDROCHLORIDE],12.74%,5.44%

Structure (SMILES),Inhibition (Staphylococcus aureus),Inhibition (Escherichia coli)
COC(=O)Nc1nc2cc(C(=O)c3ccccc3)ccc2[nH]1 [MEBENDAZOLE],7.86%,3.86%
COc1ccnc(C[S+]([O-])c2nc3cc(OC(F)F)ccc3[n-]2)c1OC.O.[Na+] (stereo unspecified) [PANTOPRAZOLE SODIUM],15.25%,1.53%
CCCNC(=O)NS(=O)(=O)c1ccc(Cl)cc1 [CHLORPROPAMIDE],17.96%,2.94%
CN(C)C(=O)Oc1ccc[n+](C)c1.[Br-] [PYRIDOSTIGMINE BROMIDE],10.54%,-0.78%
NC(=O)N1c2ccccc2CC(=O)c2ccccc21 [OXCARBAZEPINE],15.1%,-1.4%
CCOc1cc(CC(=O)N[C@@H](CC(C)C)c2ccccc2N2CCCCC2)ccc1C(=O)O [REPAGLINIDE],15.76%,-4.96%
CCCCNc1cc(C(=O)O)cc(S(N)(=O)=O)c1Oc1ccccc1 [BUMETANIDE],10.97%,5.78%
OCc1cccnc1 [NICOTINYL ALCOHOL],10.46%,0.45%
C=C[C@H]1CN2CC[C@H]1C[C@@H]2[C@@H](O)c1ccnc2ccc(OC)cc12 [QUINIDINE],10.07%,-1.55%
CC(Cc1ccccc1)(NC(=O)CN)c1ccccc1.Cl (stereo unspecified) [REMACEMIDE HYDROCHLORIDE],12.25%,-0.35%
CC1(C)O[C@@H]2C[C@H]3[C@@H]4CCC5=CC(=O)C=C[C@]5(C)[C@@]4(F)[C@@H](O)C[C@]3(C)[C@]2(C(=O)CO)O1 [TRIAMCINOLONE ACETONIDE],7.65%,3.69%
CCS(=O)(=O)CCn1c([N+](=O)[O-])cnc1C [TINIDAZOLE],16.09%,-5.72%
C#C[C@]1(O)CC[C@H]2[C@@H]3CCC4=CC(=O)CC[C@@H]4[C@H]3CC[C@@]21CC [LEVONORGESTREL],8.4%,3.88%
CCOc1cc(N)c(Cl)cc1C(=O)NCC1CN(Cc2ccc(F)cc2)CCO1.O=C(O)CC(O)(CC(=O)O)C(=O)O (stereo unspecified) [MOSAPRIDE CITRATE],10.04%,3.47%
Cl.O.O=C1N(c2ccccc2)c2ccccc2C1(Cc1ccncc1)Cc1ccncc1,4.07%,3.98%
C/C=C1/[C@H]2C=C(C)C[C@]1(N)c1ccc(O)nc1C2,13.84%,-0.02%
CCOC(=O)OC(C)OC1=C(C(=O)Nc2ccccn2)N(C)S(=O)(=O)c2ccccc21 (stereo unspecified) [AMPIROXICAM],16.07%,-0.97%
CN(C)CCCN1c2ccccc2CCc2ccc(Cl)cc21.Cl [CLOMIPRAMINE HYDROCHLORIDE],14.19%,7.04%
COc1cc2nc(N3CCN(C(=O)C4CCCO4)CC3)nc(N)c2cc1OC (stereo unspecified) [TERAZOSIN],8.19%,-0.53%
CNC(=C[N+](=O)[O-])NCCSCc1ccc(CN(C)C)o1.Cl [RANITIDINE HYDROCHLORIDE],-17.46%,4.52%

Structure (SMILES),Inhibition (Staphylococcus aureus),Inhibition (Escherichia coli)
COc1cc(/C=C/c2ccc(O)cc2)cc(OC)c1 [PTEROSTILBENE],13.68%,1.16%
C[C@H]1C[C@@H]2[C@H]([C@@H](O)C[C@@]3(C)[C@H]2CC[C@]3(O)C(=O)CO)[C@@]2(C)C=CC(=O)C=C12 [METHYLPREDNISOLONE],7.4%,5%
O=C1c2c(O)cc(O)cc2O[C@H](c2ccc(O)c(O)c2)[C@@H]1O,15.43%,-4.02%
C[C@]12CCC(=O)C=C1CC[C@@H]1[C@@H]2[C@@H](O)C[C@@]2(C)[C@H]1CC[C@]2(O)C(=O)COC(=O)CCC(=O)O [HYDROCORTISONE HEMISUCCINATE ANHYDROUS],-27.4%,4.71%
Nc1nc(N)nc(-c2cc(Cl)ccc2Cl)n1.O=C(O)/C=C\C(=O)O [IRSOGLADINE MALEATE],8.27%,0.86%
CC1=C(/C=C/C(C)=C/C=C/C(C)=C/C(=O)O)C(C)(C)CCC1 [TRETINOIN],13.92%,7.4%
CCN1CCC[C@H]1CNC(=O)c1c(O)c(Cl)cc(Cl)c1OC [RACLOPRIDE],2.11%,10.63%
COc1c2occc2cc2ccc(=O)oc12 [METHOXSALEN],13.34%,-6.11%
C#C[C@]1(O)CC[C@H]2[C@@H]3CCC4=Cc5oncc5C[C@]4(C)[C@H]3CC[C@@]21C [DANAZOL],2.21%,-2.5%
C[C@]12C=CC(=O)C=C1CC[C@@H]1[C@@H]2C(=O)C[C@@]2(C)[C@H]1CC[C@]2(O)C(=O)CO [PREDNISONE],12.15%,4.61%
Cl.NC1CCN(c2cccc(Cl)n2)CC1,8.14%,8.42%
Cl.O[C@@H](c1cc(C(F)(F)F)nc2c(C(F)(F)F)cccc12)[C@H]1CCCCN1,36.85%,7.08%
CN(C)CCN(Cc1ccccc1)c1ccccn1.Cl [TRIPELENNAMINE HYDROCHLORIDE],-12.77%,7.66%
C=C1/C(=C\C=C2/CCC[C@]3(C)[C@@H]([C@H](C)/C=C/[C@@H](O)C4CC4)CC[C@@H]23)C[C@@H](O)C[C@@H]1O [CALCIPOTRIENE],9.78%,4.8%
O=C1CCC(N2C(=O)c3ccccc3C2=O)C(=O)N1 (stereo unspecified) [THALIDOMIDE],9.61%,-2.18%
CN1CCCCC1CCN1c2ccccc2Sc2ccc([S+](C)[O-])cc21.O=S(=O)(O)c1ccccc1 (stereo unspecified) [MESORIDAZINE BESYLATE],-15.92%,4.24%
CNCCC=C1c2ccccc2CCc2ccccc21.Cl [NORTRIPTYLINE HYDROCHLORIDE],3.19%,4.29%
CCCC1O[C@@H]2C[C@H]3[C@@H]4CCC5=CC(=O)C=C[C@]5(C)[C@H]4[C@@H](O)C[C@]3(C)[C@]2(C(=O)CO)O1 (stereo partly specified) [BUDESONIDE],6.99%,-1.42%
